Holding throughout (conditions): mRNA level, 48 h; actives raise or lower the signal
Read-out in experiment [1]: Caspase-3 (Homo sapiens) (UniProt P42574)
As to the kind of experiment: LTEA_HepaRG_CASP3: Life Technologies and Expression Analysis (LTEA) Assay for cysteine-aspartic acid protease (CASP3) using HepaRG (AID 2283477). Put shortly:
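Transcript-level assay: CASP3 mRNA in human HepaRG after 48 h treatment, eight half-log concentrations from 100 uM in 0.5% DMSO, quantified by qRT-PCR.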

Read-out in experiment [2]: Cytochrome P450 (CYP24A1), CYP24A1 (gene 1591)
The experiment is described as follows: LTEA_HepaRG_CYP24A1: Life Technologies and Expression Analysis (LTEA) Assay for Cytochrome P450 (CYP24A1) using HepaRG (AID 2283478). Put shortly: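 Gene expression of CYP24A1 by TaqMan qRT-PCR in HepaRG after 48 h treatment, highest concentration 100 uM; activity fitted in both directions relative to DMSO vehicle.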

Read-out in experiment [3]: Cytochrome P450 (CYP1A2), CYP1A2 (gene 1544)
As to the kind of experiment: LTEA_HepaRG_CYP1A2: Life Technologies and Expression Analysis (LTEA) Assay for Cytochrome P450 (CYP1A2) using HepaRG (AID 2283479). Put shortly: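 In duplicate wells, HepaRG cultures maintained in 0.5% DMSO were treated 48 h across an 8-point, half-log series topping at 100 uM; phenobarbital (1 mM) served as induction control. Expression was read by qRT-PCR.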

Read-out in experiment [4]: cysteine-aspartic acid protease (CASP8), CASP8 (gene 841)
As to the kind of experiment: LTEA_HepaRG_CASP8: Life Technologies and Expression Analysis (LTEA) Assay for cysteine-aspartic acid protease (CASP8) using HepaRG (AID 2283480). The method, boiled down:
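Differentiated HepaRG cells in serum-free induction medium, 48 h exposure, eight-point half-log series from 100 uM in 0.5% DMSO, duplicates. CASP8 mRNA by qRT-PCR, normalized to ACTB, GAPDH, POLR2A; bidirectional fit versus DMSO.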

Read-out in experiment [5]: Cytochrome P450 (CYP2B6), CYP2B6 (gene 1555)
The experiment is described as follows: LTEA_HepaRG_CYP2B6: Life Technologies and Expression Analysis (LTEA) Assay for Cytochrome P450 (CYP2B6) using HepaRG (AID 2283481). Put shortly: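 Human HepaRG, 48 h dosing, 0.5% DMSO vehicle, top dose 100 uM. CYP2B6 transcript by qRT-PCR, housekeeping-normalized, bidirectional curve fit.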

Read-out in experiment [6]: Cytochrome P450 2C19 (Homo sapiens) (UniProt P33261)
The experiment is described as follows: LTEA_HepaRG_CYP2C19: Life Technologies and Expression Analysis (LTEA) Assay for CYP2C19 using HepaRG (AID 2283482). Put shortly:
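Endpoint: CYP2C19 mRNA change, bidirectional fit vs 0.5% DMSO. Cells: HepaRG, 48 h exposure, eight-point series topping at 100 uM. Quantitation: qRT-PCR normalized to ACTB, GAPDH, POLR2A.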

Read-out in experiment [7]: CYP2C8 (gene 1558)
The experiment is described as follows: LTEA_HepaRG_CYP2C8: Life Technologies and Expression Analysis (LTEA) Assay for CYP2C8 using HepaRG (AID 2283483). The method, boiled down:
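Differentiated HepaRG cells in serum-free induction medium exposed 48 h in duplicate to 8 half-log concentrations from 100 uM in 0.5% DMSO. CYP2C8 mRNA by qRT-PCR normalized to ACTB, GAPDH, POLR2A; bidirectional fit versus DMSO.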

Read-out in experiment [8]: CYP2C9 (gene 1559)
As to the kind of experiment: LTEA_HepaRG_CYP2C9: Life Technologies and Expression Analysis (LTEA) Assay for CYP2C9 using HepaRG (AID 2283484). Put shortly: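 Differentiated human HepaRG cells in serum-free induction medium were exposed 48 h to chemicals in 8-point half-log series from 100 uM (0.5% DMSO), in duplicate. CYP2C9 mRNA was measured by qRT-PCR, normalized to ACTB/GAPDH/POLR2A, with bidirectional fitting versus DMSO.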

Read-out in experiment [9]: CYP2E1 (gene 1571)
As to the kind of experiment: LTEA_HepaRG_CYP2E1: Life Technologies and Expression Analysis (LTEA) Assay for CYP2E1 using HepaRG (AID 2283485). Put shortly:
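Differentiated HepaRG cells were treated in duplicate for 48 h with chemicals in 0.5% DMSO, from 100 uM downward in half-log dilutions. RNA was then analysed by qRT-PCR for CYP2E1 induction or loss.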

Read-out in experiment [10]: CYP4A11 (gene 1579)
The experiment is described as follows: LTEA_HepaRG_CYP4A11: Life Technologies and Expression Analysis (LTEA) Assay for CYP4A11 using HepaRG (AID 2283486). Put shortly:
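Human hepatic HepaRG cultures receive duplicate 48 h exposures across a concentration-response series topping at 100 uM. Expression changes in CYP4A11 are measured by qRT-PCR relative to DMSO controls.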

Read-out in experiment [11]: DNA damage-inducible transcript 3 (DDIT3), DDIT3 (gene 1649)
The experiment is described as follows: LTEA_HepaRG_DDIT3: Life Technologies and Expression Analysis (LTEA) Assay for DNA damage-inducible transcript 3 (DDIT3) using HepaRG (AID 2283488). The method, boiled down: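 Changes in DDIT3 transcript, in either direction relative to 0.5% DMSO vehicle, were quantified by TaqMan qRT-PCR after 48 h chemical exposure of HepaRG cells at 8 concentrations, maximum 100 uM.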

Read-out in experiment [12]: Pro-epidermal growth factor (Homo sapiens) (UniProt P01133)
The experiment is described as follows: LTEA_HepaRG_EGF: Life Technologies and Expression Analysis (LTEA) Assay for Epidermal growth factor (EGF) using HepaRG (AID 2283489). Put shortly:
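Concentration-response mRNA assay: HepaRG cells dosed 48 h (max 100 uM, 0.5% DMSO), EGF measured by qRT-PCR and normalized to ACTB/GAPDH/POLR2A.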

Read-out in experiment [13]: Early growth response protein 1 (EGR1) transcription factor, EGR1 (gene 1958)
As to the kind of experiment: LTEA_HepaRG_EGR1: Life Technologies and Expression Analysis (LTEA) Assay for Early growth response protein 1 (EGR1) transcription factor using HepaRG (AID 2283490). The method, boiled down: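 Differentiated HepaRG cells in serum-free induction medium exposed 48 hours, duplicate, to 8 half-log concentrations up to 100 uM in 0.5% DMSO. EGR1 mRNA measured by TaqMan qRT-PCR, normalized to ACTB, GAPDH, POLR2A; bidirectional fit versus DMSO.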

Read-out in experiment [14]: Ezrin (EZR), EZR (gene 7430)
As to the kind of experiment: LTEA_HepaRG_EZR: Life Technologies and Expression Analysis (LTEA) Assay for Ezrin (EZR) using HepaRG (AID 2283491). The method, boiled down:
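Read-out is EZR transcript level by qRT-PCR, normalized to three housekeeping genes and fitted bidirectionally against the DMSO control. Human HepaRG cells received test chemicals for 48 h at eight half-log concentrations up to 100 uM in 0.5% DMSO.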

Read-out in experiment [15]: CYP3A5 (gene 1577)
The experiment is described as follows: LTEA_HepaRG_CYP3A5: Life Technologies and Expression Analysis (LTEA) Assay for CYP3A5 using HepaRG (AID 2283493). Put shortly:
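mRNA induction or loss of CYP3A5 assessed in HepaRG after 48 h dosing, 100 uM top concentration, duplicate wells; TaqMan qRT-PCR with ACTB, GAPDH, POLR2A normalization; 0.5% DMSO as negative control.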

Read-out in experiment [16]: Fatty Acid-Binding Protein 1 (FABP1), FABP1 (gene 2168)
As to the kind of experiment: LTEA_HepaRG_FABP1: Life Technologies and Expression Analysis (LTEA) Assay for Fatty Acid-Binding Protein 1 (FABP1) using HepaRG (AID 2283494). The method, boiled down:
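Differentiated human HepaRG cells exposed 48 h in serum-free induction medium to eight half-log concentrations up to 100 uM (0.5% DMSO), duplicate. FABP1 mRNA by qRT-PCR, normalised to ACTB, GAPDH, POLR2A; bidirectional fitting against DMSO.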

Read-out in experiment [17]: Cytochrome P450 4A22 (Homo sapiens) (UniProt Q5TCH4)
As to the kind of experiment: LTEA_HepaRG_CYP4A22: Life Technologies and Expression Analysis (LTEA) Assay for Cytochrome P450 4A22 (CYP4A22) using HepaRG (AID 2283495). Put shortly: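 Concentration-response (8 points, max 100 uM, 0.5% DMSO) in human HepaRG liver cells after 48 h exposure. CYP4A22 mRNA by TaqMan qRT-PCR with housekeeping-gene normalization.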

Read-out in experiment [18]: Cytochrome P450 7A1 (Homo sapiens) (UniProt P22680)
The experiment is described as follows: LTEA_HepaRG_CYP7A1: Life Technologies and Expression Analysis (LTEA) Assay for Cytochrome P450 7A1 (CYP7A1) using HepaRG (AID 2283496). The method, boiled down: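 Gene expression endpoint in human HepaRG liver cells treated for 48 h with test chemicals (up to 100 uM, 0.5% DMSO). Values come from bidirectional concentration-response fitting versus DMSO.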

Read-out in experiment [19]: Cytochrome P450 3A4 (Homo sapiens) (UniProt P08684)
The experiment is described as follows: LTEA_HepaRG_CYP3A4: Life Technologies and Expression Analysis (LTEA) Assay for CYP3A4 using HepaRG (AID 2283487). The method, boiled down: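 HepaRG, 48 h exposure, 8-pt CRC from 100 uM (half-log), 0.5% DMSO, duplicates; serum-free induction medium. Readout: CYP3A4 mRNA, qRT-PCR, ACTB/GAPDH/POLR2A normalization. Bidirectional fit vs DMSO.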

Read-out in experiment [20]: Cytochrome P450 3A7 (Homo sapiens) (UniProt P24462)
As to the kind of experiment: LTEA_HepaRG_CYP3A7: Life Technologies and Expression Analysis (LTEA) Assay for CYP3A7 using HepaRG (AID 2283492). Put shortly: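 qRT-PCR of CYP3A7 in HepaRG lysates after 48 h treatment; concentration-response (8 points, max 100 uM) analysed bidirectionally relative to 0.5% DMSO controls.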

What is called AC50 is the concentration at which the activity in the assay is half-maximal.

Activity calls are given as the source filed them. Rule for the calls: active = hit-call score of the fitted dose curve at least 0.9, where 1 is the maximum; inactive = score below 0.9.

Chain of Cytochrome P450 2C19 (Homo sapiens) (P33261 whole entry, looked up): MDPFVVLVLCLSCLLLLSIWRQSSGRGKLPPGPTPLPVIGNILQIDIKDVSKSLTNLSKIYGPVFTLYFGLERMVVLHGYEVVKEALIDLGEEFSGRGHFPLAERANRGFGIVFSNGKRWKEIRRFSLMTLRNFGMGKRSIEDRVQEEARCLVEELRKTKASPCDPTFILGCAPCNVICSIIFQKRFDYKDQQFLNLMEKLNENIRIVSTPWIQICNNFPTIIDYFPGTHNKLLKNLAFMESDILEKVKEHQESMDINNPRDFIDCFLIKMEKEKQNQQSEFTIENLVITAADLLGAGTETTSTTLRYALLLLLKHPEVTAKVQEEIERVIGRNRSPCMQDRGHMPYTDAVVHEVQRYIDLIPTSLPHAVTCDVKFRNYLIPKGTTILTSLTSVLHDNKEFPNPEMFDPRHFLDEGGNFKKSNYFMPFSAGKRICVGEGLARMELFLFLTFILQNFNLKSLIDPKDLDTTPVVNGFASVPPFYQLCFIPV
Chain of Caspase-3 (Homo sapiens) (P42574 whole entry, looked up): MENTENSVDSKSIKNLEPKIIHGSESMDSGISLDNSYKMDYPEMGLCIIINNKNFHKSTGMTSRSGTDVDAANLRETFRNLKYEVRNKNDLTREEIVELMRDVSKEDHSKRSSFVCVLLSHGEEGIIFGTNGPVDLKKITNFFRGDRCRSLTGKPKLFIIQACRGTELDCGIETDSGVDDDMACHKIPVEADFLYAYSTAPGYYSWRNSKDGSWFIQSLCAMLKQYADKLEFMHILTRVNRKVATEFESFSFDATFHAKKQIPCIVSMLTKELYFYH
Chain of Cytochrome P450 3A4 (Homo sapiens) (P08684 whole entry, looked up): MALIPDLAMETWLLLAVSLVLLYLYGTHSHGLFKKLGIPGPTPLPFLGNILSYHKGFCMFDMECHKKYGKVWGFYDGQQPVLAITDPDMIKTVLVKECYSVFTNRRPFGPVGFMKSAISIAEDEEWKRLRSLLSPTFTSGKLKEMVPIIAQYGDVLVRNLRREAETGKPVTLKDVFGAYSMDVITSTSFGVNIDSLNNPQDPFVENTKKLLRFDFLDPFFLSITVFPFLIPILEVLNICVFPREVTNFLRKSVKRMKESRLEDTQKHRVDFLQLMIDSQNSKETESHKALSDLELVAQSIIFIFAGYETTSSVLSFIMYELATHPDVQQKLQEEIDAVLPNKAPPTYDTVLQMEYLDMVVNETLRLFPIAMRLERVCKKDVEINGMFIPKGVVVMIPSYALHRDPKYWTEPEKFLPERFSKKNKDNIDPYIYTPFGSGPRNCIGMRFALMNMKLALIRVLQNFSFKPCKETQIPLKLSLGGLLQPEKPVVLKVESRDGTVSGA
Chain of Cytochrome P450 3A7 (Homo sapiens) (P24462 whole entry, looked up): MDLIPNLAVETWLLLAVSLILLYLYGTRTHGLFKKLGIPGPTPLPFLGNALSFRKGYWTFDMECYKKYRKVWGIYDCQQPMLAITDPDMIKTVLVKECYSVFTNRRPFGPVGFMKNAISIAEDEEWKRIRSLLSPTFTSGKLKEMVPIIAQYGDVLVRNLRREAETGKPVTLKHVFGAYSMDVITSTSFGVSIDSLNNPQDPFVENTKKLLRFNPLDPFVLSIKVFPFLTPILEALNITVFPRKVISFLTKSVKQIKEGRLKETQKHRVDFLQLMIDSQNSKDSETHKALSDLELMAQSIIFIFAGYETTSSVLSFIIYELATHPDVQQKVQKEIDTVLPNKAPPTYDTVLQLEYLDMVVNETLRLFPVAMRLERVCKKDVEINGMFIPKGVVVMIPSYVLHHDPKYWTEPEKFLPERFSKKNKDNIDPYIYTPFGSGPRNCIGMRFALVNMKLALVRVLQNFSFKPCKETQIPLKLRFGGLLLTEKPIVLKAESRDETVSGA

Turning to `Nc1ccccc1N`, the result in experiment [1], in [2], in experiment [4], in [11], in [12] and in experiment [14] was inactive. For the same compound, the AC50 is 2.19 µM (active) in experiment [3]; 69 µM (active) in experiment [5]; 71.8 µM (active) in experiment [6]; 78.3 µM (active) in experiment [7]; 71 µM (active) in [8]; 73.1 µM (active) in experiment [9]. Besides, the AC50 in experiment [10] is 66.5 µM (active); in [13] it was 30 µM (active); in experiment [15], 51.3 µM (active); in [16], 72.6 µM (active); in experiment [17], 64.6 µM (active); in experiment [18], 79.9 µM (active).

`Cc1cccc(Nc2cc(Cl)nc(SCC(=O)O)n2)c1C`: the compound was classed as inactive in experiment [1], in experiment [2], in experiment [3], in experiment [4], in [8] and in experiment [11]. For the same compound, the result in [12], in experiment [13] and in experiment [15] was inactive. The AC50 in experiment [5] is 65.4 µM (active); in experiment [6], 50 µM (active); in experiment [7] it was 50 µM (active); in experiment [9], 22.3 µM (active); in experiment [10], 4.63 µM (active); in experiment [16] it was 16.7 µM (active). The figures for the AC50 in [17] and in experiment [18] were 16.7 µM (active) and 19.5 µM (active), respectively.

In the case of `CC=Cc1ccc(O)c(OC)c1`, the call in experiment [1], in experiment [3], in experiment [4], in experiment [5], in [6] and in experiment [7] was inactive. The compound was called inactive in [8], in experiment [9], in [10], in experiment [19], in experiment [11] and in experiment [12]. Further, the outcome in [13], in experiment [14], in experiment [20], in [15], in [16] and in experiment [17] was inactive. In experiment [18], the call was inactive.

`CN[C@H]1CC[C@@H](c2ccc(Cl)c(Cl)c2)c2ccc(S(N)(=O)=O)cc21`: the outcome in [1], in experiment [2], in experiment [3], in experiment [4], in experiment [6] and in [7] was inactive. The compound was classed as inactive in experiment [12], in experiment [20] and in experiment [15]. The AC50 in [5] is 11.4 µM (active); in [8], 34.1 µM (active); in [9] it was 13 µM (active); in experiment [10], 21.4 µM (active); in experiment [19] it was 89.2 µM (active); in [11] it was 63 µM (active). In addition, the AC50 is 83 µM (active) in experiment [13], 50 µM (active) in experiment [16], 15.8 µM (active) in [17] and 12.2 µM (active) in experiment [18].

Values taken from PubChem BioAssay (EPA / NIEHS).
